Source: PubChem (National Center for Advancing Translational Sciences (NCATS))
The list is not random: actives were taken first. Their share in the collection is about 4%.
D1 PAM = Potentiators of Human D1 Dopamine Receptor: qHTS; D(1A) dopamine receptor (Homo sapiens), P21728; HEK293 TREx D1 cells, calcium flux, dopamine EC20 potentiation; potentiation, % at 10 µM; 360,000 tested, 0.036% active; AID 504651, 2011; in the data active = potentiation above about 30%; also: 0% is about no effect
TRHR enhancer = qHTS for Small Molecule Agonists and Allosteric Enhancers of Human TRH Receptor: Primary Screen for Enhancers; TRHR cells, fluo-8 calcium fluorescence, EC20 TRH enhancement; enhancement, % at 2 µM; 360,000 tested, 0.66% active; in the data active = enhancement above about 30%; also: 0% is about no effect
Target sequence (P34981 whole entry, looked up): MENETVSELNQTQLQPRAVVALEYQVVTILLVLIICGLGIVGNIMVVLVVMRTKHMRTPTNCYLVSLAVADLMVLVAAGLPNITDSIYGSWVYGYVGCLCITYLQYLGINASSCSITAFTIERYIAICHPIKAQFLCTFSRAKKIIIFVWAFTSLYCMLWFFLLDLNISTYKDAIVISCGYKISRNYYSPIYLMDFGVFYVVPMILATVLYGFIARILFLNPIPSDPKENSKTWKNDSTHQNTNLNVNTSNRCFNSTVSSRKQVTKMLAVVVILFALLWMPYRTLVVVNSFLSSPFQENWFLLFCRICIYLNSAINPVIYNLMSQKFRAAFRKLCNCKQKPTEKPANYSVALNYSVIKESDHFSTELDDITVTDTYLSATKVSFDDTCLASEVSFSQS
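Enhancer read-out: after compound pinning and an initial kinetic agonist-mode read, an EC20 of TRH (10 nM final) was injected and fluo-8 calcium signal (Ex 480/Em 530) followed at 1 s/cycle for 100 cycles in TRHR-expressing cells.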
TRHR agonist = qHTS for Small Molecule Agonists and Allosteric Enhancers of Human TRH Receptor: Primary Screen for Agonists. Thyrotropin-releasing hormone receptor (Homo sapiens), P34981. TRHR cells, calcium flux fluo-8, FDSS agonist mode. activation, % at 2 µM. 360,000 tested, 0.18% active; also: 0% is about no effect
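Steps: seed TRHR cells overnight; add fluo-8 no-wash Ca dye, RT 30 min–1.5 h; record 10 s baseline; pin-transfer compounds; monitor fluorescence 1 cycle/s for the agonist window. Calcium increases flag candidate agonists.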
D1 agonist = Allosteric Agonists of the Human D1 Dopamine Receptor: qHTS; HEK293 T-REx D1 cells, calcium flux, agonist mode; 360,000 tested, 1% active; D(1A) dopamine receptor (Homo sapiens), P21728; activation, % at 2 µM; also: 0% is about no effect
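Inducible HEK293 T-REx D1 cells, force-coupled to calcium signalling, were plated at 4000 cells/well with tetracycline and held overnight at 30 C. After no-wash calcium dye loading, compound-evoked calcium rise over 180 s flagged agonists.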
D1 antagonist = Antagonist of Human D 1 Dopamine Receptor: qHTS; HEK293 TREx D1 cells, calcium flux, dopamine EC80; hits give low values; activity change, negative = inhibition, % at 10 µM; AID 504652, 2011; 360,000 tested, 3.2% active; in the data active = activity change below about -30%; also: % is scaled to controls: 0 for no effect and ±100 for the full control effect
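Inducible Hek293 Trex D1 cells (tetracycline, overnight, 30 C). Calcium dye 30–90 min RT. Antagonist mode: EC80 dopamine added after 180 s compound read.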
Glioma ERSR ind = qHTS for Inducers of the Endoplasmic Reticulum Stress Response (ERSR) in Human Glioma: qHTS | U87-MG GRP78 promoter luciferase reporter, 16 h | Potency, µM, for the others: top-dose activation, actives largely listed as activators | 420,000 tested, 0.02% active | AID 602332, 2012; active = well fitted activation curve with a large enough effect; also: potency is read from the fitted curve at half-maximal effect; series mostly up to about 76 µM; % of control where 0% means no effect; nearly all actives have a fitted effect of over 35% in size
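ERSR induction read as luciferase luminescence (Bright-Glo, 10 min at room temperature) in stably transfected human U87-MG glioma cells exposed to compounds for 16 h, using GRP78 as sensor.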
* = called active by the depositor; / = no result given. Rule as the data show it, unless noted: active = activation above about 30%; inactive = the rest.

SMILES	D1 PAM	TRHR enhancer	TRHR agonist	D1 agonist	D1 antagonist	Glioma ERSR ind
Cc1ccc(C(=O)NCC(=O)Nc2ccc3c(c2)CCC3)cc1	/	/	/	/	/	3.1%
Cc1cc(C)c2c(C(C)(C)C)nn(-c3ccccc3)c2n1	5.3	-9.5	0.2	0.6	5.5	-2.8%
FC(F)(F)c1cc(CO[C@@H]2CCCN[C@@H]2c2ccccc2)cc(C(F)(F)F)c1	2.9	6.4	4.6	46.6*	13.3	-8.5%
COc1ccc(C(=O)NCCS(=O)(=O)NCc2cccnc2)cc1	-5.5	32.5*	0.0	0.7	-14.9	-4.7%
O=C(O)C1=CC[C@@H](c2ccc(Cl)cc2)N(S(=O)(=O)c2ccc(Cl)cc2)[C@H]1c1ccc(Br)cc1	/	/	/	/	/	0.6%
COc1cc(-c2oc3cc(O)ccc3c(=O)c2O)ccc1O	/	/	/	/	/	5.9%
Cc1ccc(C(=O)Nc2ccc(N3CCN(C)CC3)cc2)cc1C	-18.6	6.7	-0.6	1.5	-31.3*	-10.9%
CN(Cc1ccco1)c1ccnc(-c2cccc(C#N)c2)n1	/	/	/	/	/	1.2%
Cc1cccn2c(=O)c(/C=C(\C#N)S(=O)(=O)c3ccccc3)c(N3CCC(C(N)=O)CC3)nc12	7.0	-8.4	0.2	-0.6	-5.8	-2.0%
COC(=O)COc1ccc(S(=O)(=O)Nc2ccc3c(c2)OCCO3)cc1Cl	-6.8	3.5	0.5	11.0	-32.5*	-8.1%
CCOC(=O)c1ccc(NC(=S)N(CCCN2CCN(C)CC2)Cc2cccs2)cc1	-5.7	-1.8	0.9	8.7	2.2	8.7%
CCN1CCN(CCC(=O)Nc2ccc(F)c(F)c2)CC1	-0.9	-5.5	0.3	2.5	-0.5	-1.7%
Cc1ccc(CNC(=O)CS(=O)Cc2nc(-c3ccccc3Cl)oc2C)cc1 (configuration not stated)	0.7	-5.3	0.5	4.0	-41.9*	-4.5%
CN(c1ccccc1)S(=O)(=O)c1ccc(NC(=O)c2nc(S(C)(=O)=O)ncc2Cl)cc1	-9.9	17.0	2.0	2.1	-46.7*	-16.4%
CCOc1ccc(-c2oc3cc(Cl)ccc3c(=O)c2O)cc1OC	-1.1	-11.5	78.1*	95.8*	20.3	0.5%
NS(=O)(=O)c1ccc(CCNc2nccn(-c3cccc(C(F)(F)F)c3)c2=O)cc1	-4.8	-1.6	-0.5	2.8	-32.0*	-2.0%
CN(C(=O)CN1C(=O)NC2(CCc3ccccc32)C1=O)C1CCS(=O)(=O)C1 (configuration not stated)	-0.1	-2.2	-0.7	-1.6	-30.6*	-3.2%
Cc1ccc(NC(=O)NCc2cccnc2)cc1C	1.8	10.1	-0.3	0.9	0.7	1.5%
COc1ccc(CCNCc2ccc(OCc3ccccc3)cc2)cc1	2.6	6.5	0.8	61.4*	19.1	2.0%
CS(=O)(=O)N(CC(=O)NCCSCc1ccco1)c1ccc(Cl)cc1	2.0	1.5	0.3	2.6	-2.7	-0.8%
O=C(CN1C(=O)NC2(CCCCC2)C1=O)Oc1ccc2c(C(F)(F)F)cc(=O)oc2c1	-0.2	1.1	19.3	51.0*	3.0	-2.1%
Cc1ccccc1NC(=O)c1ccc(CN2CC(=O)N3CCCCC3C2=O)cc1 (configuration not stated)	-2.1	1.6	0.1	2.5	-37.4*	-4.9%
COc1cc2nc(N3CCCC(O)C3)c(CNCc3ccccc3F)cc2c(OC)c1OC (configuration not stated)	/	/	/	/	/	-3.1%
CC(C)(C)n1nnnc1C(c1cccnc1)N(Cc1ccccc1)Cc1ccco1 (configuration not stated)	-4.5	10.1	-1.0	2.5	-10.1	-2.7%
CCc1ccc(C(=O)CSC2=C(C#N)C(c3ccco3)C(C(C)=O)=C(C)N2)cc1 (configuration not stated)	-10.2	-0.5	0.8	2.3	-33.5*	-0.3%
SMILES	D1 PAM	TRHR enhancer	TRHR agonist	D1 agonist	D1 antagonist	Glioma ERSR ind
CCn1c(=O)c2ccccc2n(Cc2cccc(C)c2)c1=O	-7.1	-1.2	-0.3	-1.2	-31.7*	-1.7%
Cc1ccc(C(=O)NC2CC3CCCC(C2)N3Cc2ccccc2)cc1 (configuration not stated)	-8.8	10.2	-0.5	-0.6	-83.9*	-1.4%
O=C(Nc1cccc(C(F)(F)F)c1)C1CCCN(S(=O)(=O)c2cccc3nsnc23)C1 (configuration not stated)	0.1	-3.9	0.6	-1.5	7.9	-3.1%
Cc1cccc(N2CCN(Cc3nnc(-c4ccc5c(c4)OCO5)o3)CC2)c1C	-1.6	-4.2	0.3	-0.6	1.9	-2.6%
COC(=O)c1ccccc1NC(=O)Cn1ccnc1	3.0	1.7	0.4	5.2	-7.7	-2.7%
NS(=O)(=O)c1ccc(CCNC(=O)/C=C/c2cccc([N+](=O)[O-])c2)cc1	-0.9	-5.5	0.0	1.7	-9.6	-5.2%
CCOC(=O)C1CCN(C(=O)c2cc(S(=O)(=O)N3CCOCC3)ccc2C)CC1	-2.5	30.8*	-0.5	0.4	2.6	-3.2%
Cc1cc(C(=O)N2CCN(c3ccc([N+](=O)[O-])cc3)CC2)no1	-0.9	4.3	0.4	11.9	-25.6	-1.6%
COc1ccc(CNCCc2ccc(Cl)cc2)cc1OCc1ccccc1	-2.9	20.9	0.0	57.6*	-18.6	-9.8%
Cc1[nH]c(=S)c(C#N)c(C)c1Cc1ccc(Cl)cc1Cl	-5.0	-0.5	0.4	0.3	-50.8*	-0.1%
Cc1cc(C)n2nc(C(=O)OCC(=O)NCc3ccc(Cl)cc3)nc2n1	-5.7	3.0	-0.2	-0.6	-32.8*	-2.1%
COc1cccc(C2CC3(CC(C)(C)NC(=S)N3)Oc3cc(O)ccc32)c1 (configuration not stated)	-1.1	1.9	1.0	5.6	19.3	-3.1%
CC(C)(C)n1ncc2c(=O)n(Cc3cccc(-c4cccs4)c3)cnc21	/	/	/	/	/	-1.6%
Cc1ccccc1C(=O)NCC(=O)OC(C(=O)Nc1cc(C(F)(F)F)ccc1Cl)c1ccccc1 (configuration not stated)	-3.8	-8.4	2.3	13.3	-8.3	/
